Assay outcomes from PubChem.
LMP1 NFkB inh = Epstein-Barr LMP1 NF-kappaB reporter inhibition | LMP1-induced NF-kappaB luciferase reporter cells, luminescence | inhibition, % at 12.5 µM | actives 0.69% (n = 350,000); in the data active means inhibition above about 41%; inconclusive means no clear call, values can overlap the other calls;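 further: 0% = neutral control wells and 100% = reference inhibitor control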
Wnt act = Wnt/beta-catenin pathway activation | actives 1.2% (n = 300,000) | Wnt/beta-catenin reporter cell assay, activator, plate reader | activation, % at 9.35 µM; in the data active means activation above about 30%, passing the limit was not always enough; inconclusive means no clear call, values can overlap the other calls;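 further: 0% = neutral control wells and 100% = positive control wells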
MITF act = MITF TRPM1 promoter activation in melanoma cells | SK-MEL-5 TRPM1-promoter luciferase, 24 h; % of positive control, neutral wells = 0 | activation, % at 12.5 µM | actives 0.75% (n = 300,000);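 active means mean activation of at least 80% with every replicate also reaching 80%; inconclusive means mean reaches 80% but some replicate falls short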;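 further: 0% = neutral control wells and 100% = parthenolide positive control wells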
TRPM1 prom inh = reduces MITF-dependent TRPM1 promoter luciferase signal; SK-MEL-5 TRPM1 promoter luciferase, 24 h; inhibition, % at 12.5 µM; actives 0.83% (n = 330,000); AID 488899;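 active means mean inhibition across replicates of 60% or more, whatever share of single replicates reaches that level; inconclusive means some that reach 60%, reason not given; inactive means mean inhibition across replicates below 60%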
C2C12 statin = suppression of simvastatin myotoxicity | AID 602340 | C2C12 myotubes + simvastatin, ATP luminescence, 48 h; scaled: DMSO 0, geranylgeraniol control 100 | rescue of ATP level, % at 7.49 µM | actives 0.78% (n = 330,000);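 active means mean ATP rescue above about 67%, or every replicate alone reaching that limit, limit read from the data, passing the limit was not always enough; inconclusive means no clear call, values can overlap the other calls; inactive means mean under the limit and some replicate under it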;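 further: myotubes were challenged with 10 µM simvastatin during compound exposure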
esBAF inh = inhibitors of esBAF chromatin remodeling in mouse ES cells | Bmi1-luciferase knock-in reporter, 24 h; 100% = twice the neutral-well signal | AID 602393 | reporter increase, % at 12.5 µM | actives 2% (n = 350,000); in the data active means activation above about 40%; inconclusive means no clear call, values can overlap the other calls;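 further: 0% = median of the plate's neutral control wells and 100% = double that signal; a rise in the Bmi1 reporter signal indicates esBAF inhibition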
Active calls of the source: *; ? = inconclusive; . = not tested or not shown. Only some compounds are listed: those with a hit (about 4% of all), similar ones and a draw of the others.

SMILES	LMP1 NFkB inh	Wnt act	MITF act	TRPM1 prom inh	C2C12 statin	esBAF inh
O=C(/C=C/c1ccc(O)cc1)c1ccccc1	-2	38*	69	-70	10	59*
O=C(CSc1ccc(Cl)cc1)Nc1ccccc1N1CCN(C(=O)c2ccc(Cl)cc2)CC1	11	-2	-10	9	.	.
CCC(=O)Nc1ccc(Oc2ccc3c(c2)C(=O)NC3=O)cc1	-8	-1	4	-3	-25	1
CC1(C)CC(=O)C2=C(C1)N(C1CCCCC1)C(=O)C2(O)C(F)(F)F (stereo unspecified)	1	.	.	2	1	4
C=CCN(c1ccccc1OC)S(=O)(=O)c1cccc(C(=O)OC2CCOC2=O)c1 (stereo unspecified)	6	-6	-6	8	114*	.
COc1cc(OC)cc(C(=O)Nc2cccc3c2CCCC3)c1	4	0	-5	6	-1	-2
CC(C)(CNC(=O)c1cccc(S(=O)(=O)N2CCCCC2)c1)N1CCOCC1	-7	119*	.	.	6	14
COC(=O)c1cnn(-c2nc(-c3ccccc3)cs2)c1N	-21	12	66	-56	-5	65*
Cc1nn(C(C)(C)C)c(C)c1/C=N/OC(=O)Nc1ccc(Cl)c(Cl)c1	47*	0	.	53	.	.
O=C(NN=Cc1ccc(OC(F)F)cc1)c1ccc(NS(=O)(=O)c2cccs2)cc1	-14	51*	30	-35	-4	30
COc1ccc(NC(=O)c2ccccn2)cc1	52*	.	-3	7	-4	-64
COc1ccc(C2CC(C(F)(F)F)n3nc(C(=O)NCCN4CCOCC4)cc3N2)cc1 (stereo unspecified)	4	-5	?	-99	90*	-3
CCc1n[nH]c2c1/C(=N/O)CCC2	-2	.	10	-8	87*	-9
Cc1ccc(C(c2nnnn2Cc2cccs2)N2CCN(Cc3ccc4c(c3)OCO4)CC2)cc1 (stereo unspecified)	-8	.	-1	2	.	.
CC(C)NC(=O)N[C@H]1CC[C@@H](CC(=O)NC2Cc3ccccc3C2)O[C@H]1CO	.	.	.	.	-3	-5
C[C@H]1CCCCO[C@@H](CN(C)C(=O)Nc2ccc(C(F)(F)F)cc2)[C@@H](C)CN([C@@H](C)CO)C(=O)c2cc(NS(=O)(=O)c3cccs3)ccc2O1	.	.	.	.	1	9
CC(=O)c1c(C)[nH]c(C(=O)CSc2ccc(F)cc2)c1C	1	?	68	-62	.	.
Clc1ccc(-n2ncc3c(NCc4cccs4)ncnc32)cc1	-42	.	.	-37	2	31
CC(C)C[C@H](NC(=O)c1[nH]cnc1C(=O)N[C@@H](Cc1ccccc1)C(=O)OCc1ccccc1)C(=O)OCc1ccccc1	1	-6	7	-5	137*	-2
C/C(=N\NC(=O)c1cccc(C)c1O)c1ccc(NC(=O)Cc2ccccc2)cc1	-13	13	92*	-89	.	.
CC(=O)Nc1ccc(NC(=O)c2cccc(-c3cc4ccccc4oc3=O)c2)cc1	-39	4	13	-9	-4	66*
COc1ccc(OC)c(-c2cc(C(=O)N/N=C(\C)c3cccnc3)c3ccccc3n2)c1	5	-5	-1	5	-7	-8
COc1cccc(NC(=O)c2cc(-c3ccc(C)o3)nc3ccccc23)c1	-3	5	0	3	-11	6
CN(C)c1ccc(C=C2C=Cc3ccccc32)cc1	-26	0	35	-35	-7	-11
N/C(=N\OC(=O)CC1CCCCC1)c1ccc(Br)cc1	-3	-1	27	-23	.	.
SMILES	LMP1 NFkB inh	Wnt act	MITF act	TRPM1 prom inh	C2C12 statin	esBAF inh
Cc1ccc(C(=O)NCc2ccccc2F)cc1S(=O)(=O)N1CCCC1	1	-2	-11	12	13	6
COc1cccc(-c2cc(C(=O)N3CCN(c4ccc(F)cc4)CC3)no2)c1	-1	-2	-3	6	-4	2
O=[N+]([O-])c1nn(-c2ccc3c(c2)OCCO3)n(O)c1=Nc1ccc(Cl)cc1	58*	-7	-63	64*	16	-55
O=C(NNC(=O)c1cc2ccccc2oc1=O)c1ccccc1[N+](=O)[O-]	-15	4	7	-4	-2	0
Cc1coc2c1C(=O)C(=O)c1c-2ccc2c1CCCC2(C)C	-4	-1	-93	93*	-9	34
Cc1ccc(S(=O)(=O)N2C[C@H]3[C@H]4C(=O)N(Cc5ccccc5)C(=O)[C@H]4CC(=O)[C@H]3[C@@H]2c2ccccc2)cc1	.	-2	.	.	8	1
O=C(CSc1ncccn1)N/N=C/c1ccc2c(c1)OCO2	-9	0	54	-55	4	41*
CNC[C@H]1OCCCC[C@@H](C)Oc2ccc(NC(=O)Nc3cccc4ccccc34)cc2C(=O)N([C@@H](C)CO)C[C@@H]1C	.	.	.	.	-3	-9
CCN1CCN(c2ccc(NC(=O)c3cccc(F)c3)cc2Cl)CC1	-43	9	128*	-124	-7	33
COc1ccc(C2=Nc3ccccc3N(C(=O)c3ccc4ncccc4c3)C2C(=O)NC(C)(C)C)cc1 (stereo unspecified)	.	34*	.	.	.	.
COc1ccc(CN(C)C[C@H]2Oc3ccc(NC(=O)Nc4ccc5c(c4)OCO5)cc3CC(=O)N([C@@H](C)CO)C[C@@H]2C)cc1	.	.	.	.	2	-1
CC1CN(C(=O)c2ccc(-c3ccccc3Cl)o2)CC(C)O1 (stereo unspecified)	-23	3	67	-67	-4	33
CN(C)CCn1cnc2c(c1=N)C(c1ccccc1)c1ccc3ccccc3c1O2 (stereo unspecified)	-16	5	-93	93*	-70	-14
CCSc1nnc(-c2cccs2)o1	-15	5	43	-42	8	44*
CCSc1ccc(-c2cccc([N+](=O)[O-])c2)nn1	-11	28	75	-73	10	49*
CCOc1cc(C(=O)NCCOC)ccc1OC	-8	.	-5	12	120*	-6
CC(=NC1CC1)C1=C(O)c2ccccc2C1=O	-16	-2	98*	-99	8	24
CC1(C)NC(=O)N(CCOCCOc2ccccc2)C1=O	7	.	15	-17	.	.
COc1cc(OC)c2c(-c3ccccc3)cc(C3CCCCC3)nc2c1	2	2	7	-4	-1	-10
CCc1ccc(NS(=O)(=O)c2ccc3[nH]cc(C(=O)N4CCc5ccccc54)c(=O)c3c2)cc1	-18	11	21	-19	.	.
CCSc1nnc(NC(=O)CCc2ccc(OC)cc2)s1	-2	0	-15	17	.	.
CN1CCN(/N=C/c2ccc(N(c3ccccc3)c3ccccc3)cc2)CC1	87*	0	13	-16	-7	-1
O=C(NCc1ccccc1)c1cccc(COc2cc(Cl)ccc2Cl)c1	-18	11	70	-70	-2	71*
O=C(Nc1nc(-c2ccc(Cl)s2)cs1)c1cccs1	-10	.	41	-39	-20	69*
Nc1nonc1C(=O)N/N=C\c1cc2c(cc1Cl)OCO2	-1	0	-2	4	-6	17
